Results taken from PubChem BioAssay (EPA / NIEHS).
Results filed as inconclusive are left out. The source made the active and inactive calls. Rule for the calls, unless noted: active = hit-call score of the fitted dose curve at least 0.9, where 1 is the maximum; inconclusive = response in the unintended direction; inactive = score below 0.9.

Experiments:
[1] = biological target: human Retinoic Acid Receptor beta (RARb), RARB (gene 5915) (UniProt P10826); experiment: ATG_RARb_TRANS: Attagene TRANS-FACTORIAL HepG2 Assay for human Retinoic Acid Receptor beta (AID 2283004)
human Retinoic Acid Receptor beta (RARb), RARB (gene 5915), sequence (P10826 whole entry, looked up, the tested form may be a part): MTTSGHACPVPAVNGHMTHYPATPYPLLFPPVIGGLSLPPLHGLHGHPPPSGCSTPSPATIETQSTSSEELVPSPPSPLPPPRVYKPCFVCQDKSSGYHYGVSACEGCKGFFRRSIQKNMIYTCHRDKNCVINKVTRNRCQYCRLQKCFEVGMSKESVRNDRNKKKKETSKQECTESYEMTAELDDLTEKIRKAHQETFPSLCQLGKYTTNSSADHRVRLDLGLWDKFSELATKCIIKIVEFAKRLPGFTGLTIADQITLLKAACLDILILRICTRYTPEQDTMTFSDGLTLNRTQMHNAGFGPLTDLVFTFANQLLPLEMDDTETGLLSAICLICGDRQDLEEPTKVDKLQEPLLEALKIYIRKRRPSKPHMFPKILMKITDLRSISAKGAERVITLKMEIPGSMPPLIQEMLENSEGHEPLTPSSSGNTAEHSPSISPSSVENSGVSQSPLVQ
In short: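 Induction of reporter mRNA from a chimeric RARb-Gal4 construct was measured by RT-PCR, FAM labelling, HpaI digestion and capillary electrophoresis. Measurements followed 24 h compound treatment of transiently transfected human HepG2 liver cells, with DMSO as baseline.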

[2] = biological target: Retinoic acid receptor alpha (Homo sapiens) (UniProt P10276); experiment: ATG_RARa_TRANS: Attagene TRANS-FACTORIAL HepG2 Assay for human Retinoic Acid Receptor alpha (RARa) (AID 2283005)
Retinoic acid receptor alpha (Homo sapiens), sequence (P10276 whole entry, looked up, the tested form may be a part): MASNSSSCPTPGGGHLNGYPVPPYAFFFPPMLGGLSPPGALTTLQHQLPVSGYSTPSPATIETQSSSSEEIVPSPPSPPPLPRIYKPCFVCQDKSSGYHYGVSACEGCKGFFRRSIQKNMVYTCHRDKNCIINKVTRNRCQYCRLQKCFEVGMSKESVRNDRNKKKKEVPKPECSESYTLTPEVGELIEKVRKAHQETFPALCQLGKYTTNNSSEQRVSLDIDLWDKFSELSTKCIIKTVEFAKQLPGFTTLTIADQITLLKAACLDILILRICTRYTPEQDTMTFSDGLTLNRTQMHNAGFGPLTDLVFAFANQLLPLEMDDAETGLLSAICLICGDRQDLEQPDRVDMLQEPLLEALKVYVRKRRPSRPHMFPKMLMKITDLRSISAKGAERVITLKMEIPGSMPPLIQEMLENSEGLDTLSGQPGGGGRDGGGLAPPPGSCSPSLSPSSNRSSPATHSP
In short: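 Reporter transcripts, measured by RT-PCR with fluorescent labeling and capillary electrophoresis after 24 h dosing, reflect activity of an exogenous human RARa–GAL4 fusion in transiently transfected HepG2. Fitted for increase relative to DMSO.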

[3] = biological target: human RAR-related Orphan Receptor beta (RORb), RORB (gene 6096) (UniProt Q92753); experiment: ATG_RORb_TRANS: Attagene TRANS-FACTORIAL HepG2 Assay for human RAR-related Orphan Receptor beta (RORb) (AID 2283010)
human RAR-related Orphan Receptor beta (RORb), RORB (gene 6096), sequence (Q92753 whole entry, looked up, the tested form may be a part): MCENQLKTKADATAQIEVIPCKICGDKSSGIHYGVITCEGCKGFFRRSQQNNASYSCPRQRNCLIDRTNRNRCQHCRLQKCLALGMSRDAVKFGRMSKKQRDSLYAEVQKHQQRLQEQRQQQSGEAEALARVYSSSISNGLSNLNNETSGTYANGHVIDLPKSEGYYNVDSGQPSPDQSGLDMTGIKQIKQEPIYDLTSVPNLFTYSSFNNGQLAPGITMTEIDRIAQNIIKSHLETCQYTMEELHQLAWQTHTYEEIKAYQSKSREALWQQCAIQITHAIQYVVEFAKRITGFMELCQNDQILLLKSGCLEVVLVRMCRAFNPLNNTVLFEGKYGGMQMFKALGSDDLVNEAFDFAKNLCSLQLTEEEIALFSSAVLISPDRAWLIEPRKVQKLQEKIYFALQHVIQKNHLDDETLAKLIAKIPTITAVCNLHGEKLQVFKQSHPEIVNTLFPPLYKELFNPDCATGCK
In short: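 In this TRANS-format test, human HepG2 cells express chimeric NR-Gal4 fusion proteins driving GAL4-UAS reporters. After 24 h dosing, reporter transcripts are measured by fluorescent RT-PCR/capillary electrophoresis, with DMSO as negative control.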

[4] = biological target: human RAR-related Orphan Receptor gamma (RORg), RORC (gene 6097) (UniProt P51449); experiment: ATG_RORg_TRANS: Attagene TRANS-FACTORIAL HepG2 Assay for human RAR-related Orphan Receptor gamma (RORg) (AID 2283011)
human RAR-related Orphan Receptor gamma (RORg), RORC (gene 6097), sequence (P51449 whole entry, looked up, the tested form may be a part): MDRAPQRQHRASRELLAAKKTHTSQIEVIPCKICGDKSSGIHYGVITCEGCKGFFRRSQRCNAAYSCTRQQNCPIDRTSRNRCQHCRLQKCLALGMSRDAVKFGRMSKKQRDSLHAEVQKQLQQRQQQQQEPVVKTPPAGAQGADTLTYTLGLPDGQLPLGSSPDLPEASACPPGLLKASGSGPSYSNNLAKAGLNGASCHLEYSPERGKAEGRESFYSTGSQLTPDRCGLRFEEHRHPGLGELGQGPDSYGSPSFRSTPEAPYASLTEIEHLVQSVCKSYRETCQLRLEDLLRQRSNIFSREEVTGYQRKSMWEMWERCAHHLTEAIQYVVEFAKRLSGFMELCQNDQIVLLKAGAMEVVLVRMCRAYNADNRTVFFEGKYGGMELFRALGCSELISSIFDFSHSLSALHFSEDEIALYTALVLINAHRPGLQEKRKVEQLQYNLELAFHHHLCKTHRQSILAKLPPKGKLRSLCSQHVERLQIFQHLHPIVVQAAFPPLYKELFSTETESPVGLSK
In short: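 Reporter transcripts from a transfected RORg-GAL4 chimera in HepG2 cells were quantified 24 h after dosing by RT-PCR, 6-FAM labelling, HpaI digestion and capillary electrophoresis; increases over DMSO baseline were fitted.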

[5] = biological target: Retinoic acid receptor RXR-alpha (Homo sapiens) (UniProt P19793); experiment: ATG_RXRa_TRANS: Attagene TRANS-FACTORIAL HepG2 Assay for human Retinoid X Receptor alpha (RXRa) (AID 2283012)
Retinoic acid receptor RXR-alpha (Homo sapiens), sequence (P19793 whole entry, looked up, the tested form may be a part): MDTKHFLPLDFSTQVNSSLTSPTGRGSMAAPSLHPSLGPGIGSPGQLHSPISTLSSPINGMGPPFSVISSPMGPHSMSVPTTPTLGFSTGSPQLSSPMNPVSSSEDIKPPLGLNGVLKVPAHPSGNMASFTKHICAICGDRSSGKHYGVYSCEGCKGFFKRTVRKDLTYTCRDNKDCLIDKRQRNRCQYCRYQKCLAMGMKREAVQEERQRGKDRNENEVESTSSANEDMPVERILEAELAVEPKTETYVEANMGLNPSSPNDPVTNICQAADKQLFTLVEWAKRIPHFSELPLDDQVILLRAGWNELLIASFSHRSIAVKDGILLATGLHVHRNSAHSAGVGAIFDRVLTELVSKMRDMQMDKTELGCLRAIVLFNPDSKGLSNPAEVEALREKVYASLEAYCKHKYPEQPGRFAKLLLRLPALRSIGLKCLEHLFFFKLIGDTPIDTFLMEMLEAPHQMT
In short: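 Cells (HepG2) carried transiently transfected GAL4-responsive reporter units. Following a 24 h chemical incubation, reporter mRNA induction was read via RT-PCR fragment analysis; DMSO served as negative control and baseline.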

[6] = read-out: Intercellular Adhesion Molecule 1 (ICAM1), ICAM1 (gene 3383); experiment: BSK_3C_ICAM1: BioMAP Diversity Plus: 3C Assay for Intercellular Adhesion Molecule 1 (ICAM1) Biomarker Activity (AID 2283003; active = hit-call score of the fitted dose curve at least 0.9, where 1 is the maximum; inactive = score below 0.9); conditions: primary human endothelial cells (HUVEC); actives raise or lower the signal
In short: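 Human vascular endothelial primary cells, 3C conditions, 24 h treatment. ICAM-1 by ELISA.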

[7] = BSK_3C_Proliferation: Cell Proliferation Assessment in the BioMAP Diversity Plus: 3C Assay (AID 2283006; active = hit-call score of the fitted dose curve at least 0.9, where 1 is the maximum; inactive = score below 0.9); conditions: primary human endothelial cells (HUVEC)
In short: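 Proliferation of human vascular endothelial primary cells after 48 h dosing, quantified as SRB-stained protein at 560 nm relative to DMSO.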

[8] = biological target: Nuclear receptor subfamily 1 group I member 2 (Homo sapiens) (UniProt O75469); experiment: ATG_PXR_TRANS: Attagene TRANS-FACTORIAL HepG2 Assay for human Pregnane X Receptor (PXR) (AID 2283008)
Nuclear receptor subfamily 1 group I member 2 (Homo sapiens), sequence (O75469 whole entry, looked up, the tested form may be a part): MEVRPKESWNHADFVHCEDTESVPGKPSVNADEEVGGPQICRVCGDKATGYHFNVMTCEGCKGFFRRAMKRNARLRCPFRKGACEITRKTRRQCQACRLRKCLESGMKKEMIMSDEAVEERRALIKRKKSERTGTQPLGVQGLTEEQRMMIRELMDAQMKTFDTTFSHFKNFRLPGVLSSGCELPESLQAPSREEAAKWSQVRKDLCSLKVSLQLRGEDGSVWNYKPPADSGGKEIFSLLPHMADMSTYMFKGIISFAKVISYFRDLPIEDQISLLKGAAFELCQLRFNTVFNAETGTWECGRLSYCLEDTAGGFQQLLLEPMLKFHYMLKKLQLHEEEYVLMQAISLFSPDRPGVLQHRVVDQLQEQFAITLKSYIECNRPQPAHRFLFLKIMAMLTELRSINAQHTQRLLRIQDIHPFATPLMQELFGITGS
In short: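 Read-out is fluorescence of labelled reporter cDNA fragments separated by capillary electrophoresis after RT-PCR and HpaI digestion. Source: HepG2 cells carrying PXR-GAL4/UAS reporter constructs, treated 24 h; activity fitted upward relative to DMSO.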

[9] = biological target: human Thyroid Receptor alpha (THRa1), THRA (gene 7067) (UniProt P10827); experiment: ATG_THRa1_TRANS: Attagene TRANS-FACTORIAL HepG2 Assay for human Thyroid Receptor alpha (THRa1) (AID 2283014)
In short: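 Transcripts from GAL4-UAS-driven reporters, measured after 24 h compound exposure by RT-PCR plus capillary electrophoresis of 6-FAM-labeled fragments, were fitted for gain of signal relative to DMSO. Cells: transiently transfected HepG2 expressing NR-Gal4 chimeras.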

[10] = read-out: E-selectin (Homo sapiens) (UniProt P16581); experiment: BSK_3C_Eselectin: BioMAP Diversity Plus: 3C Assay for Eselectin Biomarker Activity (AID 2283015; active = hit-call score of the fitted dose curve at least 0.9, where 1 is the maximum; inactive = score below 0.9;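 note: cell surface E-selectin protein quantified by ELISA 24 h after dosing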); conditions: primary human endothelial cells (HUVEC); actives raise or lower the signal
In short: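 E-selectin ELISA readout, fitted bidirectionally relative to DMSO, taken 24 h post-dosing in HUVEC cultures of the 3C system. Overt cytotoxicity tracked with sulforhodamine B staining of parallel wells.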

[11] = read-out: Interleukin-1 alpha (IL1a), IL1A (gene 3552); experiment: BSK_BE3C_IL1a: BioMAP Diversity Plus: BE3C Assay for Interleukin-1 alpha (IL1a) Biomarker Activity (AID 2283016; active = hit-call score of the fitted dose curve at least 0.9, where 1 is the maximum; inactive = score below 0.9); conditions: primary human bronchial epithelial cells; actives raise or lower the signal
In short: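 Cultures of primary human bronchial epithelial cells receive test chemical. After 24 h, IL-1a is quantified by ELISA, while parallel wells are fixed in TCA and SRB-stained for total protein. Changes in either direction are fitted relative to DMSO.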

[12] = read-out: Monocyte Chemoattractant Protein-1 (MCP1), CCL2 (gene 6347); experiment: BSK_3C_MCP1: BioMAP Diversity Plus: 3C Assay for Monocyte Chemoattractant Protein-1 (MCP1) Biomarker Activity (AID 2283017; active = hit-call score of the fitted dose curve at least 0.9, where 1 is the maximum; inactive = score below 0.9); conditions: primary human endothelial cells (HUVEC); actives raise or lower the signal
In short: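 MCP-1 was measured by ELISA 24 h after dosing in primary HUVEC 3C cultures and fitted in both directions relative to DMSO; cytotoxicity was checked by SRB total-protein staining in parallel wells.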

[13] = read-out: Monocyte Chemoattractant Protein-1 (MCP1), CCL2 (gene 6347); experiment: BSK_4H_MCP1: BioMAP Diversity Plus: 4H Assay for Monocyte Chemoattractant Protein-1 (MCP1) Biomarker Activity (AID 2283018; active = hit-call score of the fitted dose curve at least 0.9, where 1 is the maximum; inactive = score below 0.9); conditions: primary human endothelial cells (HUVEC); actives raise or lower the signal
In short: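 Readout: MCP-1 ELISA on compound-treated HUVEC, sampled 24 h post-dosing. Baseline and negative control DMSO; bidirectional fit. Overt toxicity checked alongside by sulforhodamine B protein staining at time of biomarker measurement.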

[14] = read-out: Human Leukocyte Antigen - DR isotype (HLADR), HLA-DRA (gene 3122); experiment: BSK_3C_HLADR: BioMAP Diversity Plus: 3C Assay for Human Leukocyte Antigen - DR isotype (HLADR) Biomarker Activity (AID 2283019; active = hit-call score of the fitted dose curve at least 0.9, where 1 is the maximum; inactive = score below 0.9;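 note: ELISA of cell-surface HLA-DR on HUVEC 24 h after dosing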); conditions: primary human endothelial cells (HUVEC); actives raise or lower the signal
In short: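 Bidirectional fitting against DMSO was applied to the HLA-DR ELISA signal from human umbilical vein endothelial cells, 24 h post-dose. Cytotoxicity came from parallel SRB total-protein staining; 3C proliferation was counted by SRB at 48 h.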

[15] = read-out: Interleukin-8 (IL8), CXCL8 (gene 3576); experiment: BSK_3C_IL8: BioMAP Diversity Plus: 3C Assay for Interleukin-8 (IL8) Biomarker Activity (AID 2283020; active = hit-call score of the fitted dose curve at least 0.9, where 1 is the maximum; inactive = score below 0.9); conditions: primary human endothelial cells (HUVEC); actives raise or lower the signal
In short: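 Human vascular endothelial cells (umbilical vein) in the 3C system; IL-8 level detected by ELISA at 24 h post-dose, with DMSO as baseline.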

[16] = biological target: human Peroxisome Proliferator-activated Receptor delta (PPARd), PPARD (gene 5467) (UniProt Q03181); experiment: ATG_PPARd_TRANS: Attagene TRANS-FACTORIAL HepG2 Assay for human Peroxisome Proliferator-activated Receptor delta (PPARd) (AID 2283002)
human Peroxisome Proliferator-activated Receptor delta (PPARd), PPARD (gene 5467), sequence (Q03181 whole entry, looked up, the tested form may be a part): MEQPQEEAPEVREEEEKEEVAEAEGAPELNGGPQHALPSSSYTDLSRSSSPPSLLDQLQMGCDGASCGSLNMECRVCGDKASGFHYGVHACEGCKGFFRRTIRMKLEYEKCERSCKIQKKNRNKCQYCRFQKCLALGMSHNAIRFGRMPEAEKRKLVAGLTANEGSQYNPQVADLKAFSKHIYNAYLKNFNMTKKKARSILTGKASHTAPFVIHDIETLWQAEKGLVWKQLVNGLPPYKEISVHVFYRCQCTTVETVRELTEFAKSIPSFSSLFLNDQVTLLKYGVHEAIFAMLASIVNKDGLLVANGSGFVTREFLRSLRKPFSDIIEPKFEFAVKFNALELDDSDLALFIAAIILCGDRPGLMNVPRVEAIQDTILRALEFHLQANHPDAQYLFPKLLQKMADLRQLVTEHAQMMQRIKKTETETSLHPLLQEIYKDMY
In short: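 Read-out is induced reporter mRNA, quantified by RT-PCR with fluorescent labelling and capillary electrophoresis after 24 h dosing. Cells are HepG2 transiently carrying multiple GAL4-UAS reporter units driven by exogenous NR-GAL4 chimeras; DMSO serves as baseline.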

[17] = biological target: human Retinoid X Receptor beta (RXRb), RXRB (gene 6257) (UniProt P28702); experiment: ATG_RXRb_TRANS: Attagene TRANS-FACTORIAL HepG2 Assay for human Retinoid X Receptor beta (RXRb) (AID 2283013)
human Retinoid X Receptor beta (RXRb), RXRB (gene 6257), sequence (P28702 whole entry, looked up): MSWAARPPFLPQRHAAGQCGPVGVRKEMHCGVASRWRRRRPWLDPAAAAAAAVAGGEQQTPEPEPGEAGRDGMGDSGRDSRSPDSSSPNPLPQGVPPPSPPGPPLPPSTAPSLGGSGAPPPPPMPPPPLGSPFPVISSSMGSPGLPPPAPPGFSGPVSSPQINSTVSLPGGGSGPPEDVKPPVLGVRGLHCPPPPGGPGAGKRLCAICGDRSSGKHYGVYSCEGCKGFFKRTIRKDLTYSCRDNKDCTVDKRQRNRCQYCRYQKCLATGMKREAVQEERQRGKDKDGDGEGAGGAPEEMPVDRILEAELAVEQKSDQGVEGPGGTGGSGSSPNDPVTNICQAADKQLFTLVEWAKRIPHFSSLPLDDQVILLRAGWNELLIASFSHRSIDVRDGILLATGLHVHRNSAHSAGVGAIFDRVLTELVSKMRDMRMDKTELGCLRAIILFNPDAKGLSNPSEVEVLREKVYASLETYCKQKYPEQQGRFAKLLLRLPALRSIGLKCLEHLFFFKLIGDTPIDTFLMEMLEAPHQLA
In short: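 Multiplexed TRANS reporter assay in HepG2; 24 h dosing; reporter mRNA by RT-PCR/CE fluorescence; gain-of-signal relative to DMSO.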

[18] = biological target: Peroxisome proliferator-activated receptor gamma (Homo sapiens) (UniProt P37231); experiment: ATG_PPARg_TRANS: Attagene TRANS-FACTORIAL HepG2 Assay for human Peroxisome Proliferator-activated Receptor-gamma (PPARg) (AID 2283007)
Peroxisome proliferator-activated receptor gamma (Homo sapiens), sequence (P37231 whole entry, looked up): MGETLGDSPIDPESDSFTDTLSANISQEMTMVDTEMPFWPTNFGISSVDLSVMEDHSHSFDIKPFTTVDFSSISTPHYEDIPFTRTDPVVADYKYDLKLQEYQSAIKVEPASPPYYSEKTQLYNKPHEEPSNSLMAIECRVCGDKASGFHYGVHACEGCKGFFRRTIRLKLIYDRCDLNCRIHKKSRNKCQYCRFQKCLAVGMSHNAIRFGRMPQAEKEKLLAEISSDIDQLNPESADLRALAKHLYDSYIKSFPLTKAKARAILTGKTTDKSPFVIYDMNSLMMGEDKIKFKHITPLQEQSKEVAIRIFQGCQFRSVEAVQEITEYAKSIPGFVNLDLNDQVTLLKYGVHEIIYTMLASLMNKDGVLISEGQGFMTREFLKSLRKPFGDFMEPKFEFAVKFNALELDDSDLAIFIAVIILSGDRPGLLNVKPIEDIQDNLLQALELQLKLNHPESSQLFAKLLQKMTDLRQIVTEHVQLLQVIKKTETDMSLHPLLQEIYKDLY
In short: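 Human hepatoma HepG2, transient MRTU transfection, 24 h treatment. mRNA reporter signal by RT-PCR plus capillary electrophoresis, fluorescence detection; fitted for increase over DMSO negative control.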

[19] = biological target: human Retinoic Acid Receptor gamma (RARg), RARG (gene 5916) (UniProt P13631); experiment: ATG_RARg_TRANS: Attagene TRANS-FACTORIAL HepG2 Assay for human Retinoic Acid Receptor gamma (RARg) (AID 2283009)
In short: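 HepG2, RARg-GAL4 TRANS system, 24 h exposure; reporter mRNA by RT-PCR + CE fluorescence; increase over DMSO.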

Measured: AC50

E-selectin (Homo sapiens), sequence (P16581 whole entry, looked up): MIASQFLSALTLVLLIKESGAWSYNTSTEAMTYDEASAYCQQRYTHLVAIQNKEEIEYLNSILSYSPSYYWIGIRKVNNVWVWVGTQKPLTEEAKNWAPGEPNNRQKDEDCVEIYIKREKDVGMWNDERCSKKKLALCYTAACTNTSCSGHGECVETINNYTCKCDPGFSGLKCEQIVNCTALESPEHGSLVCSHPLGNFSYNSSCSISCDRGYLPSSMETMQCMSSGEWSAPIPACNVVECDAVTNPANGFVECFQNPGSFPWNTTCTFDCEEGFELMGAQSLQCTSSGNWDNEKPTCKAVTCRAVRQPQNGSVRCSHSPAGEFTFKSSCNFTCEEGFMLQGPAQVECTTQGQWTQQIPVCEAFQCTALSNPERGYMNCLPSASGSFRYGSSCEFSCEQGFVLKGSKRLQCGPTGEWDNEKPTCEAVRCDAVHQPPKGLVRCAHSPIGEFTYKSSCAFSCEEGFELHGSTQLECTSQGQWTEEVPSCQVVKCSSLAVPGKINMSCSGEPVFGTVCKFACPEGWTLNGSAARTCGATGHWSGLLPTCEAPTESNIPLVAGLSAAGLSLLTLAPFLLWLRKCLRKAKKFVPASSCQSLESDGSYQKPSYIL

O=c1n(CCO)c(=O)n(CCO)c(=O)n1CCO
inactive: [1] | [2] | [3] | [4] | [5]

CO[Si](OC)(OC)c1ccccc1
inactive: [6] | [7] | [8] | [9] | [10] | [11] | [12] | [13] | [14] | [15]

CC1(C)O[C@@H]2C[C@H]3[C@@H]4C[C@H](F)C5=CC(=O)CC[C@]5(C)[C@H]4[C@@H](O)C[C@]3(C)[C@]2(C(=O)CO)O1
active: [8] 27 µM | [17] 31.8 µM
inactive: [16] | [5] | [9]

Cc1ccc2c(c1)C(=O)c1ccccc1C2=O
inactive: [16] | [19] | [5] | [17]
active: [18] 15.1 µM

CCOC(=O)N1CCC(=C2c3ccc(Cl)cc3CCc3cccnc32)CC1
inactive: [16] | [5]

O=C1CCCN1CCO
not listed: [1] | [2] | [5] | [16] | [17] | [18] | [19]
inactive: all other assays above

O=S(=O)(O)c1ccc2cc(O)c(S(=O)(=O)O)cc2c1
inactive: [16] | [8] | [5] | [17]

Cc1oncc1C(=O)Nc1ccc(C(F)(F)F)cc1
active: [18] 41.1 µM
inactive: [16] | [19] | [5] | [9]

CCCCC(CC)COCC1CO1 (stereo unspecified)
not listed: [1] | [2] | [3] | [16] | [19]
inactive: all other assays above

O=C1CCCC1
inactive: [1] | [2] | [3] | [4] | [5] | [17] | [9]

CCCCCCOC(=O)C(C)CC (stereo unspecified)
inactive: [16] | [8] | [3] | [5] | [9]

CCCCCCCCc1ccc(Nc2ccc(CCCCCCCC)cc2)cc1
active: [8] 1.68 µM
not listed: [3] | [4] | [16]
inactive: all other assays above

Cc1cc(C)c(C)c(C)c1
inactive: [16] | [18] | [3] | [4] | [17] | [9]
